Assay outcomes: PubChem, National Center for Advancing Translational Sciences (NCATS)
Sampled rows, rich in hits. Any-hit rate of the full collection: about 21%.
SARS PLpro yeast = qHTS of Yeast-based Assay for SARS-CoV PLP. actives 0.19% (n = 330,000). S. cerevisiae expressing SARS-CoV PLpro, growth rescue. Potency, µM (doses to about 32.9 µM), usual class: activators. AID 485353, 2010; calls by dose curve; further: nearly all actives have a fitted effect of over 55% in size
Pf growth 96h = Primary qHTS for delayed death inhibitors of the malarial parasite plastid, 96 hour incubation; P. falciparum luciferase reporter growth, 96 h; Potency, µM (highest dose often 28.7 µM), hits mostly inhibitors; actives 6.9% (n = 320,000); AID 504834, 2011
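Two-generation exposure (96 h) targets delayed-death phenotype. Reporter parasites carrying integrated firefly luciferase, in red cells at 2% hematocrit and 0.05% parasitemia final, kept at 37 C, 5% CO2; luminescence loss indicates inhibition.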
NS1 inh = qHTS Assay for Inhibitors of Influenza NS1 Protein Function; Potency, µM (highest dose often 46.1 µM); actives 0.4% (n = 270,000); AID 2326, 2010; calls by dose curve; further: actives are rising curves; nearly all actives have a fitted effect of over 50% in size
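Compounds were scored for reversing the slow growth caused by influenza A NS1 in S. cerevisiae, measured by optical density at 600 nm. Assay medium contained 2% galactose at pH 6.0; NS1-free yeast of the same strain were the positive control.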
Shiga toxin inh = A qHTS for Small Molecule Inhibitors of Shiga Toxin; inhibition, % at 38.7 µM; Vero cells, Shiga toxin protein synthesis inhibition reporter; AID 2315, 2010; actives 9.2% (n = 290,000); in the data active means inhibition mostly above about 28%, no sharp cut-off; inactive means mostly below about 43%
Pf growth 48h = Primary qHTS for delayed death inhibitors of the malarial parasite plastid, 48 hour incubation. P. falciparum luciferase growth in erythrocytes, 48 h. Potency, µM (titrated, usually from 28.7 µM), usual class: inhibitors. actives 5.9% (n = 310,000). AID 504832, 2011
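In quantitative HTS format, infected erythrocytes bearing luciferase-reporter parasites were treated for a single generation at 37 C. Luminescence after adding detection reagent served as the growth measure.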
CHX counter = Cycloheximide Counterscreen for Small Molecule Inhibitors of Shiga Toxin; actives 12% (n = 300,000); cell reporter, cycloheximide protein synthesis inhibition counterscreen; max response, %; AID 2314, 2010; in the data active means max response mostly above about 13%, no sharp cut-off; inactive means mostly below about 14%; further: read at 38.3 µM for the half of the compounds with a filed dose
Large screens that a line does not name were inactive. Unless noted, the call rests on the fitted dose curve; in most records, active means well fitted inhibition curve with a large enough effect; inconclusive means small, poorly fitted or top-dose-only effect, or another doubt; inactive means no such curve, though single readings can be large or run the other way.

COC1C=CO[C@@]2(C)Oc3c(C)c(O)c4c(O)c(c5c(nc6cc(C)ccn65)c4c3C2=O)NC(=O)/C(C)=C\C=CC(C)C(O)[C@@H](C)C(O)C(C)[C@@H](OC(C)=O)C1C (stereo not given in full)	Pf growth 96h 4.8µM, Pf growth 48h 6.7µM (no result: SARS PLpro yeast, NS1 inh, Shiga toxin inh, CHX counter)
Cc1ccccc1Cn1ccc(NC(=O)c2nc3ncccn3n2)n1	CHX counter 9.3
O=C(/C=C/c1ccc(Cl)cc1)Nc1nccs1	Pf growth 96h inconclusive, Shiga toxin inh 70, CHX counter 54 (no result: NS1 inh)
CCOc1cccc(N(C(=O)CCC(=O)Nc2cc(C)on2)C(C(=O)NC(C)(C)C)c2ccc(OC)cc2)c1 (stereo not given)	Pf growth 96h inconclusive, Pf growth 48h 3.29µM
NC(=S)Nc1ccc(F)cc1F	none
CC(=O)N1CCN(C(=O)c2cccc(S(=O)(=O)N3CCN(c4ccccc4)CC3)c2)CC1	Pf growth 48h inconclusive (no result: NS1 inh, Shiga toxin inh, CHX counter)
Cc1ccc(NC(=O)COc2ccccc2C(=O)Nc2ccccc2)cc1Cl	Pf growth 48h inconclusive
CC1=NCCc2c1[nH]c1ccccc21	none
Cc1cc(C(=O)COC(=O)C2=NNC(=O)CC2)c(C)n1-c1ccccc1	Shiga toxin inh 38, CHX counter 29 (no result: Pf growth 96h)
C/C=C(\C)C(=O)NCCN1C2=NC[C@H](C(C)C)N2C[C@H]1Cc1ccc(O)cc1	Pf growth 96h 3.3µM
COc1ccccc1OCc1ccc(C(=O)OCC2CCCO2)o1 (stereo not given)	CHX counter 41.0
CCN(CC)C(=O)Cn1nnc(-c2ccc(S(C)(=O)=O)cc2)n1	none
CCOC(=O)CNC(=S)N(Cc1cccs1)C1CCCCC1	Pf growth 96h 7.4µM
Fc1cccc(Cl)c1CNCc1cccnc1	Pf growth 96h 11.7µM
O=C(Nc1cccnc1Cl)c1noc2c1CCc1ccccc1-2	Shiga toxin inh 92.4, CHX counter 34.0 (no result: NS1 inh)
O=C(N1CCCCC1)N1CCC(c2nc3ccccc3[nH]2)CC1	none
CCOc1ccc(C(=O)NCc2ccccc2)cc1Br	none
CC(C)(C)C(=O)O/N=C(\N)c1ccc([N+](=O)[O-])s1	Pf growth 96h inconclusive, Pf growth 48h inconclusive, CHX counter 24
COc1ccc(-n2c(C)cc(C(=O)COc3ccc(-n4cnnn4)cc3)c2C)cc1	none
CC1=NNC(=O)C1CC(=O)N/N=C/c1sccc1C (stereo not given)	none
C=CCc1cccc(C=Nc2cccn3cc(-c4ccccc4)nc23)c1O	Shiga toxin inh 69, CHX counter 32 (no result: NS1 inh)
CCCn1c(=O)n(N)c2ccccc21	none
Cc1cccc(NS(=O)(=O)c2ccc(C(=O)NCC3(N4CCCCC4)CCCCC3)cc2)c1C	Pf growth 48h 2.6µM (no result: SARS PLpro yeast, NS1 inh, Shiga toxin inh, CHX counter)
COc1cc(C(=O)Nc2ccc(N(C)C)cc2)cc(OC)c1OC	Shiga toxin inh 58.2, CHX counter 24.5
COc1cccc(-c2onc3ccc(C(=O)/C=C/N(C)C)cc23)c1	Pf growth 96h inconclusive, Pf growth 48h inconclusive
N#CCC(=O)N/N=C\c1cc(Br)ccc1OC/C=C/c1ccccc1	Pf growth 96h 2.94µM, NS1 inh inconclusive, Shiga toxin inh 97.7, CHX counter 25.6
COc1ccc(/C=C/C(=O)NCC(c2ccc(F)cc2)N2CCOCC2)cc1OC (stereo not given)	Pf growth 96h inconclusive, Pf growth 48h 8.3µM
O=C(O)c1ccc(S(=O)(=O)Nc2ccc(O)c(Sc3nc4ccccc4s3)c2)cc1	none
NNC(=O)c1cccc(COc2ccc(Br)cc2)c1	Shiga toxin inh 148.7, CHX counter 67.7
O=C(Nc1ccc(Br)cc1)c1ccc(F)c(S(=O)(=O)N2CCN(c3ccccn3)CC2)c1	Pf growth 48h inconclusive (no result: NS1 inh)
c1ccc2c(c1)nc(NCC1CCCO1)c1nnnn12 (stereo not given)	Shiga toxin inh 58.4, CHX counter 21.5
Cc1ccc(N=c2oc3cc(O)ccc3cc2C(N)=O)cc1	Shiga toxin inh 80.9, CHX counter 56.3
Oc1ccc(/C=N/N2CCCCC2)cc1O	none
O=C(CN1C2=NCCCN2c2ccccc21)c1cccc(Br)c1	Pf growth 96h inconclusive, Pf growth 48h inconclusive
Cc1cc(C)n(-c2ccc(C(=O)Nc3ccc4c(c3)OCCO4)cc2)n1	Shiga toxin inh 100, CHX counter 45
COc1cccc(CN2CC(C(=O)N3CCN(c4ccc(Cl)cc4)CC3)CCC2=O)c1 (stereo not given)	Pf growth 96h inconclusive, Pf growth 48h inconclusive
C=CCn1c(SCC(=O)Nc2cccc3ccccc23)nnc1-c1cnccn1	Pf growth 96h inconclusive, Pf growth 48h inconclusive
CCOC(=O)N/N=C\c1ccccc1OC/C=C/c1ccccc1	Shiga toxin inh 54.9, Pf growth 48h 2.94µM, CHX counter 34.1
S=C(Nc1ccccc1)N1N=CCC1c1ccccc1 (stereo not given)	Shiga toxin inh 78, CHX counter 26 (no result: Pf growth 96h)
CCc1cccc(C)c1NC(=O)C(c1ccccc1)N1CCC1=O (stereo not given)	none
CNC(=O)/C(C#N)=C/c1cccc(Oc2ccccc2)c1	Shiga toxin inh 64, CHX counter 42
N[C@H]1C(O)O[C@H](CO)[C@@H](O)[C@@H]1O (stereo not given in full)	none (no result: SARS PLpro yeast, NS1 inh, Shiga toxin inh, CHX counter)
Cc1ccc(S(=O)(=O)N2CCCCC2C(=O)N(C)c2ccccc2)cc1 (stereo not given)	none
COc1cccc(-c2nnc3sc(C4CCCCC4)nn23)c1	none (no result: Pf growth 48h)
O=C(NC1CCCCC1)C(c1ccccc1)N1CCc2ccccc21 (stereo not given)	Pf growth 96h 11.7µM (no result: Pf growth 48h)
CC(C)Cn1c(SCC(=O)Nc2cccnc2Cl)nnc1-c1ccco1	none (no result: Pf growth 96h, NS1 inh, Shiga toxin inh, Pf growth 48h, CHX counter)
COc1ccc(Cl)cc1Nc1nc(-c2sc(NC(=O)c3ccco3)nc2C)cs1	Pf growth 96h 5.86µM, Pf growth 48h 14.7µM
CNC(=O)c1sc2nc(-c3ccc(OC)cc3)cn2c1C	Shiga toxin inh 146, CHX counter 86 (no result: Pf growth 48h)
